PubChem BioAssay
Activity calls are given as the source filed them. Unless noted, the rule behind the calls is not given here.

What was measured:
[1] = tested on: XIP peptide (Xip251-270) binding; assay: XIP fragment 251-270 binding compounds – biochemical, small-molecule microarray, fluorescence 635/667 nm, 0.1 µg/mL protein, primary screen (AID 1182); details: fluorescent protein binding, 635 nm, higher = more signal, called active from +8 up or from −8 down
XIP peptide (Xip251-270) = assay: compounds binding XIP fragment 251-270 – biochemical, small-molecule microarray, fluorescence 635/667 nm, 0.5 µg/mL protein, primary screen (AID 1183); details: fluorescence 635 nm, higher = more signal
[2] = blood-stage malaria parasite viability loss – strain 3D7, DAPI fluorescence, 100 nL, primary screen (AID 1184);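 note: parasites grown inside human red blood cells in medium with human serum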; details: P. falciparum 3D7 growth, 3 d, higher = more signal
[3] = molecular target: Homeobox protein Hox-A13 (Mus musculus) (UniProt Q62424); assay: disruptors of Hoxa13 oligonucleotide interaction – biochemical, fluorescence polarization, labeled oligonucleotide, primary screen (AID 1185); details: Hoxa13:DNA binding, 15 min, higher = more signal, called active from +8 up or from −8 down
[4] = blockers of DNA damage checkpoint Chk1 activation – imaging, HeLa, hydroxyurea, phospho-Chk1 antibody, percent positive cells, primary screen (AID 1186); details: hydroxyurea-induced phospho-Chk1 immunofluorescence imaging, higher = more signal
[5] = blockers of DNA damage checkpoint Chk1 activation – imaging, HeLa, hydroxyurea, phospho-Chk1 nuclear intensity, primary screen (AID 1187); details: hydroxyurea-induced phospho-Chk1 immunofluorescence imaging, higher = more signal

Sequence of Homeobox protein Hox-A13 (Mus musculus) (Q62424 whole entry, looked up): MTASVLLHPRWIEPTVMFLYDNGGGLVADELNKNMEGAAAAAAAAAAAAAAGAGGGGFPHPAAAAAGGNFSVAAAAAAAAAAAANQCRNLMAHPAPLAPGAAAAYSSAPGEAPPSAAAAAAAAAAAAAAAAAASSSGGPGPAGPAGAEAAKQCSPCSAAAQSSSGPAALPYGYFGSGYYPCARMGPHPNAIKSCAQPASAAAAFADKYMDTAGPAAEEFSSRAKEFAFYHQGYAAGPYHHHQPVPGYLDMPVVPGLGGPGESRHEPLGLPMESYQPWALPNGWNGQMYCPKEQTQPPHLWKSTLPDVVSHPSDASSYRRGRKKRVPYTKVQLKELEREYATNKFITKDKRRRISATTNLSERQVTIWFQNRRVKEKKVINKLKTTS

Row | SMILES | composite z-score [1] | composite z-score (XIP peptide (Xip251-270)) | z-score [2] | z-score [3] | z-score [4] | z-score [5]
1 | [N-]=[N+]=NCc1ccccc1[C@@H]1OC(c2ccc(OCCCO)cc2)=N[C@]1(Cc1ccccc1N=[N+]=[N-])C(=O)N1CCCCC1 | 0.111 (inactive) | 0.724 | -2.16 | -1.44 (inactive) | -0.234 (inactive) | -0.0332 (inactive)
2 | CC(C)C(=C=CC[C@@H](O)c1cccc(OCCO)c1)C[C@@H](O)c1ccccn1 | -0.0008 (inactive) | 0.29 | -0.0244 | -5.17 (inactive) | -0.122 (inactive) | 0.156 (inactive)
3 | CC(C)[C@H]1NC(=O)[C@@]23C(=O)N[C@@H](Cc4ccccc4)C2[C@H](C)[C@@]2(C)O[C@H]2C3/C=C/C/C=C\CNC(=O)[C@H](Cc2ccccc2)NC1=O (stereo not given in full) | 0.21 (inactive) | 0.763 | -2.45 | -5.69 (inactive) | 0.174 (inactive) | 0.5 (inactive)
4 | O=C1C2C=CC(C(O)c3ccco3)N(Nc3ccccc3)C2C(=O)N1c1ccccc1 (stereo not given) | 1.11 (inactive) | 0.8 | 0.125 | -2.27 (inactive) | 0.209 (inactive) | -0.0253 (inactive)
5 | C=CCC(OC(C)=O)[C@@H]1[C@@H](N(Cc2cccc3ccccc23)C(=O)c2cccc3ccccc23)c2cc(OCCCO)ccc2N1C(=O)c1ccc2ccccc2c1 (stereo not given in full) | 0.25 (inactive) | 0.012 | -2.41 | -1.18 (inactive) | -0.534 (inactive) | -0.158 (inactive)
6 | C=C(C(=O)CC[C@H](OC(=O)c1ccccc1-c1ccccc1C(=O)O)c1ccccc1OCCO)C(C)C | -0.0286 (inactive) | 0.7 | -2.47 | -5.13 (inactive) | -0.126 (inactive) | -0.0147 (inactive)
7 | CC(C)C(=C=CC[C@@H](O)c1cccc(OCCO)c1)C[C@@H](O)COCc1ccccc1 | -0.096 (inactive) | 0.294 | -1.18 | -4.48 (inactive) | -1.66 (inactive) | -0.631 (inactive)
8 | COc1ccc(C(O)C2C=CC3C(=O)N(c4ccccc4)C(=O)C3N2Nc2ccc(C(C)C)cc2)c2ccccc12 (stereo not given) | 0.886 (inactive) | 0.802 | -0.247 | -0.93 (inactive) | 0.417 (inactive) | 0.0807 (inactive)
9 | CCCCC(=O)N(CCN1CCOCC1)[C@@H]1CC(C(=O)NCCO)=C[C@H](Oc2c(I)cc(CO)cc2OC)[C@H]1O | 0.763 (inactive) | 0.918 | -0.0342 | -4.26 (inactive) | -0.686 (inactive) | -0.31 (inactive)
10 | Cc1ccc(S[C@]2(C(=O)NCC(C)C)CC(=O)N(C3Cc4ccccc4C3)[C@@H]2c2ccc(CO)cc2I)cc1 | -0.238 (inactive) | -0.658 | -0.233 | -2.9 (inactive) | 0.495 (inactive) | 0.307 (inactive)
11 | [N-]=[N+]=NCc1ccccc1C[C@]1(C(=O)N2CCOCC2)COC(c2ccc(OCCCO)cc2)=N1 | 0.15 (inactive) | 0.711 | -2.2 | -4.87 (inactive) | -0.677 (inactive) | -0.718 (inactive)
12 | CC(C)C[C@@H]1NC(=O)[C@@]23C(=O)N[C@@H](Cc4ccccc4)C2[C@H](C)[C@@]2(C)O[C@H]2C3/C=C/C/C=C\CNC(=O)[C@@H](C)NC1=O (stereo not given in full) | 0.772 (inactive) | 0.649 | -1.65 | -4.91 (inactive) | -0.674 (inactive) | -0.734 (inactive)
13 | CN(C)C(=O)[C@@]1(Cc2ccccc2N=[N+]=[N-])N=C(c2ccc(OCCCO)cc2)O[C@H]1c1ccccc1 | 1.47 (inactive) | 0.821 | -2.19 | -4.9 (inactive) | -0.279 (inactive) | -0.303 (inactive)
14 | COC(=O)C1N=C(c2ccc(OCCCO)cc2)N(c2ccccc2)O1 (stereo not given) | 2.4 (inactive) | 0.864 | 0.704 | -3.85 (inactive) | -0.729 (inactive) | -0.63 (inactive)
15 | COCCOC(=O)N1C(=O)[C@@]2(c3cc(C#CCNC(N)=O)ccc31)[C@H](c1ccc(OCCO)cc1)N1[C@H](c3ccccc3)[C@H](c3ccccc3)OC(=O)[C@H]1[C@@H]2C(N)=O | 0.236 (inactive) | 0.442 | 0.691 | -2.25 (inactive) | 0.139 (inactive) | 0.189 (inactive)
16 | CC(C)N1CC=CC23O[C@@H]4/C=C\CCCOC(=O)C4[C@H]2C(=O)N(CCCCCCO)[C@@H]3C1=O (stereo not given in full) | 1.15 (inactive) | -0.853 | -0.064 | -5.14 (inactive) | -0.765 (inactive) | -0.0806 (inactive)
17 | COc1cc(NN2C(C(O)C3CCCCC3)C=CC3C(=O)N(C)C(=O)C32)cc(OC)c1OC (stereo not given) | 0.123 (inactive) | 0.704 | -0.246 | -4.48 (inactive) | 0.281 (inactive) | 0.264 (inactive)
18 | CCOC(=O)C1=CCC(c2ccccc2)N(S(=O)(=O)c2ccc([N+](=O)[O-])cc2)C1 (stereo not given) | 0.0444 (inactive) | -0.165 | -0.198 | -1.91 (inactive) | 0.268 (inactive) | -0.0449 (inactive)

Row | SMILES | composite z-score [1] | composite z-score (XIP peptide (Xip251-270)) | z-score [2] | z-score [3] | z-score [4] | z-score [5]
19 | CCOC(=O)C1=C[C@@H](C(C)(C)C)N(S(=O)(=O)c2ccc(C)cc2)[C@H]1c1cccc(Cl)c1 | -0.248 (inactive) | 0.765 | -2.08 | 0.0204 (inactive) | 0.347 (inactive) | -0.136 (inactive)
20 | C=CCC(OC(C)=O)[C@@H]1[C@@H](N(Cc2ccc(-c3ccccc3)cc2)C(=O)Cc2ccc(F)cc2)c2cc(OCCCO)ccc2N1C(=O)Cc1ccc2ccccc2c1 (stereo not given in full) | -0.632 (inactive) | 0.233 | -1.3 | -1.5 (inactive) | 0.433 (inactive) | -0.048 (inactive)
21 | C=CCN1C(=O)[C@]2(O[C@H](CCO)[C@@H]([Si](C)(C)c3ccc(OC)cc3)[C@@H]2C)c2cc(NC(=O)c3ccc(OC)cc3)ccc21 | -0.129 (inactive) | 0.456 | -2.64 | -5.32 (inactive) | -0.97 (inactive) | -0.881 (inactive)
22 | O=C(CS)NCCCCCCNC(=O)[C@@H]1C[C@@H]2C(=O)NCC(=O)N2[C@@H]1c1ccc(O)cc1 | 1.06 (inactive) | 0.897 | 0.271 | -1.63 (inactive) | -0.0858 (inactive) | 0.201 (inactive)
23 | CCCCCCCCCCC(O)C1C=CC2C(=O)N(c3ccccc3)C(=O)C2N1Nc1ccccc1F (stereo not given) | 1.69 (inactive) | 0.538 | 0.157 | 0.356 (inactive) | -0.745 (inactive) | -1.48 (inactive)
24 | Nc1cc(Br)ccc1C(=O)O | 0.513 (inactive) | -0.244 | 1.1 | 0.686 (inactive) | 0.132 (inactive) | 0.343 (inactive)
25 | C=CCC(OC(C)=O)[C@@H]1[C@@H](N(Cc2cccc3ccccc23)C(=O)Cc2ccc(F)cc2)c2cc(OCCCO)ccc2N1C(=O)c1ccc(-c2ccccc2)cc1 (stereo not given in full) | -1.31 (inactive) | -1.14 | -1.69 | -1.09 (inactive) | 0.19 (inactive) | -0.39 (inactive)
26 | CC(C)[C@H]1NC(=O)[C@@]23C(=O)N[C@@H](Cc4ccccc4)C2[C@H](C)[C@@]2(C)O[C@H]2C3/C=C/CCC/C=C/CNC(=O)[C@H](Cc2ccccc2)NC1=O (stereo not given in full) | 0.621 (inactive) | 0.741 | -1.83 | -6.22 (inactive) | -0.165 (inactive) | -0.0036 (inactive)
27 | CCCCC=C[C@@H](NC(=O)c1ccccc1)c1ccccc1 | 0.558 (inactive) | 0.496 | -1.47 | 2.61 (inactive) | 0.855 (inactive) | 0.274 (inactive)
28 | CC(C)(C)OC(=O)CC[C@]12N=C(c3ccc(OCCCO)cc3)O[C@H]1c1ccccc1N(Cc1ccccc1)C2=O | -0.326 (inactive) | 0.802 | -2.21 | -0.817 (inactive) | -0.022 (inactive) | 0.363 (inactive)
29 | C=CCOC(=O)[C@H]1[C@@H]2C(=O)O[C@@H](c3ccccc3)[C@@H](c3ccccc3)N2[C@@H](c2ccc(OCCOC(=O)[C@H]3C[C@H]4C(=O)N[C@@H](CCCCNC(C)=O)C(=O)N4[C@H]3c3cccc(OCCO)c3)cc2)[C@]12C(=O)Nc1ccc(I)cc12 | 0.996 (inactive) | 0.68 | -1.61 | 2.36 (inactive) | -0.138 (inactive) | 0.239 (inactive)
30 | CC(=O)NCCCC[C@@H]1NC(=O)[C@H]2C[C@@H](C(=O)NCCCCCNC(=O)CS)[C@@H](c3cccc(OCCO)c3)N2C1=O | 4.01 (inactive) | 0.854 | -0.559 | -3.69 (inactive) | 0.276 (inactive) | 0.591 (inactive)
31 | C[C@]1(C(=O)NCC(F)(F)F)c2ccccc2C(=O)N(Cc2ccccc2)[C@H]1c1ccc(CO)cc1 | 0.636 (inactive) | -0.0904 | 0.169 | -4.07 (inactive) | -0.301 (inactive) | -0.232 (inactive)
32 | C=CC1c2cc(O)c(OC)cc2CCN1Cc1ccc([N+](=O)[O-])o1 (stereo not given) | 0.835 (inactive) | 0.905 | -0.83 | -4.18 (inactive) | -0.131 (inactive) | 0.406 (inactive)
33 | CCCC=C(CCC)[C@@H](NC(=O)CCc1ccccc1)c1ccc(C(F)(F)F)cc1 | -0.143 (inactive) | 0.75 | -1.65 | -3.8 (inactive) | 0.007 (inactive) | -0.287 (inactive)
34 | C=C(CCCC)C(=O)CC[C@H](OC(=O)c1ccccc1-c1ccccc1C(=O)O)c1ccccc1OCCO | 0.267 (inactive) | 0.0422 | -2.61 | -5.63 (inactive) | -0.309 (inactive) | -0.102 (inactive)
35 | C=C(C)C1CCC(C(O)C2C=CC3C(=O)N(C)C(=O)C3N2Nc2cc(OC)c(OC)c(OC)c2)CC1 (stereo not given) | 0.287 (inactive) | 0.596 | -0.593 | -5.2 (inactive) | -0.113 (inactive) | -0.431 (inactive)
